Counter-ions that a name gives are not always drawn.
These compounds were tested on Danio rerio larvae (5 dpf) (assay: combined upward orientation toward moving lines (periods 7-14) minus DMSO control (percentage points); higher = more orientation with moving lines than DMSO larvae). Conditions: 10 µM; exposure time: 3 h pre-incubation + 3 h imaging.
Experimental: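 Wild-type 5 dpf zebrafish larvae (n=48 per drug, 96-well plates, 28.5 °C) were exposed to Tocris FDA-approved library compounds at 10 µM (0.1% DMSO) for 3 h before and 3 h during imaging. Images were taken every 6 s during visual (moving coloured lines) and acoustic stimuli, and larvae were tracked with the DeepLabCut-based Z-LaP Tracker. Each behavioural measure is the treated-group mean minus the DMSO vehicle control mean (n=844), in percentage points. This mapping covers compounds with 4-character plate codes.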

| SMILES | combined upward orientation toward moving lines |
| --- | --- |
| CC(C)(C#N)c1cc(Cn2cncn2)cc(C(C)(C)C#N)c1 [Anastrozole] | -0.152 |
| CCCN(CCc1cccs1)[C@H]1CCc2c(O)cccc2C1 [Rotigotine hydrochloride] | -7.46 |
| O=C(NCC1CCCCN1)c1cc(OCC(F)(F)F)ccc1OCC(F)(F)F (stereo not given) [Flecainide acetate] | -3.7 |
| COC(c1ccccc1)(c1ccccc1)[C@H](Oc1nc(C)cc(C)n1)C(=O)O [Ambrisentan] | -0.152 |
| COc1ccc(Cl)cc1C(=O)NCCc1ccc(S(=O)(=O)NC(=O)NC2CCCCC2)cc1 [Glibenclamide] | -10.9 |
| CN1CCN2c3ncccc3Cc3ccccc3C2C1 (stereo not given) [Mirtazapine] | -11.4 |
| COc1cc2nc(N3CCN(C(=O)C4COc5ccccc5O4)CC3)nc(N)c2cc1OC (stereo not given) [Doxazosin mesylate] | -11.6 |
| Cc1nnc(C(C)C)n1C1C[C@H]2CC[C@@H](C1)N2CC[C@H](NC(=O)C1CCC(F)(F)CC1)c1ccccc1 (stereo in doubt) [Maraviroc] | -1.2 |
| CCOC(=O)N1CCC(=C2c3ccc(Cl)cc3CCc3cccnc32)CC1 [Loratidine] | -3.52 |
| CCCCNc1cc(C(=O)O)cc(S(N)(=O)=O)c1Oc1ccccc1 [Bumetanide] | -3.42 |
| Brc1c(NC2=NCCN2)ccc2nccnc12 | -1.14 |
| COc1cc(Nc2c(C#N)cnc3cc(OCCCN4CCN(C)CC4)c(OC)cc23)c(Cl)cc1Cl [Bosutinib] | -2.87 |
| Nc1nc(NC2CC2)c2ncn([C@H]3C=C[C@@H](CO)C3)c2n1 [Abacavir hemisulfate] | -1.52 |
| OC(CNCC(O)C1CCc2cc(F)ccc2O1)C1CCc2cc(F)ccc2O1 (stereo not given) [Nebivolol hydrochloride] | -7.15 |
| NS(=O)(=O)Cc1noc2ccccc12 [Zonisamide] | 1.75 |
| CCN(Cc1ccncc1)C(=O)C(CO)c1ccccc1 (stereo not given) [Tropicamide] | 3.89 |
| OCCN(CCO)c1nc(N2CCCCC2)c2nc(N(CCO)CCO)nc(N3CCCCC3)c2n1 [Dipyridamole] | -2.19 |
| CC(C)[C@H]1CC[C@H](C(=O)N[C@H](Cc2ccccc2)C(=O)O)CC1 [Nateglinide] | -0.86 |
| CN1CCC[C@@H]1CCO[C@](C)(c1ccccc1)c1ccc(Cl)cc1 [Clemastine fumarate] | 4.64 |
| CS(=O)(=O)CCNCc1ccc(-c2ccc3ncnc(Nc4ccc(OCc5cccc(F)c5)c(Cl)c4)c3c2)o1 [Lapatinib] | 1.75 |

| SMILES | combined upward orientation toward moving lines |
| --- | --- |
| CCCCCCCCc1ccc(CCC(N)(CO)CO)cc1 | -8.46 |
| CN/C(=N\CCSCc1nc[nH]c1C)NC#N [Cimetidine] | -0.665 |
| OCCOCCN1CCN(C2=Nc3ccccc3Sc3ccccc32)CC1 [Quetiapine hemifumarate] | -3.4 |
| CCCc1nc2c(C)cc(-c3nc4ccccc4n3C)cc2n1Cc1ccc(-c2ccccc2C(=O)O)cc1 [Telmisartan] | -1.92 |
| COc1cccc2c1C(=O)c1c(O)c3c(c(O)c1C2=O)C[C@@](O)(C(=O)CO)C[C@@H]3O[C@H]1C[C@H](N)[C@H](O)[C@H](C)O1 [Doxorubicin hydrochloride] | -1.38 |
| CC(=O)O[C@]1(C(C)=O)CC[C@H]2[C@@H]3C=C(C)C4=CC(=O)CC[C@]4(C)[C@H]3CC[C@@]21C [Megestrol Acetate] | -1.8 |
| Nc1cc(N2CCCCC2)nc(N)[n+]1[O-] [Minoxidil] | -2.16 |
| COC(=O)C1=C(C)NC(C)=C(C(=O)OC(C)C)C1c1cccc2nonc12 (stereo not given) [Isradipine] | -3.59 |
| COc1ccc(-c2ccc3cc(C(=O)O)ccc3c2)cc1C12CC3CC(CC(C3)C1)C2 [Adapalene] | -8.09 |
| CN(C)CCc1c[nH]c2ccc(Cn3cncn3)cc12 [Rizatriptan benzoate] | -1.53 |
| COc1ccccc1OCCNCC(O)COc1cccc2[nH]c3ccccc3c12 (stereo not given) [Carvedilol] | -11.6 |
| C#C[C@]1(O)CC[C@H]2[C@@H]3CCC4=CC(=O)CC[C@@H]4[C@H]3CC[C@@]21CC [Levonorgestrel] | 5.76 |
| CN(C)CC/C=C1/c2ccccc2COc2ccc(CC(=O)O)cc21 [Olopatadine hydrochloride] | -3.54 |
| COc1c(C)c2c(c(O)c1C/C=C(\C)CCC(=O)O)C(=O)OC2 [Mycophenolic acid] | -0.977 |
| CC(CCc1ccc(O)cc1)NCCc1ccc(O)c(O)c1 (stereo not given) [Dobutamine hydrochloride] | 0.917 |
| Cc1ccccc1C(=O)Nc1ccc(C(=O)N2CCCC(O)c3cc(Cl)ccc32)c(C)c1 (stereo not given) [Tolvaptan] | -0.0581 |
| Cn1cnc([N+](=O)[O-])c1Sc1ncnc2[nH]cnc12 [Azathioprine] | 0.321 |
| CN1CC2c3ccccc3Oc3ccc(Cl)cc3C2C1 (stereo not given) [Asenapine maleate] | -7.05 |
| Cc1cccc(C)c1OCC(C)N (stereo not given) [Mexiletine hydrochloride] | -1.93 |
| CCOC(=O)C1=C(COCCN)NC(C)=C(C(=O)OC)C1c1ccccc1Cl (stereo not given) [Amlodipine besylate] | 0.386 |

Source: the supplement of paper PMC9950053
